# In publication PMC4336329 (PLoS ONE, 2015):
# About 14,000 (4.5%) of roughly 310,000 compounds showed an effect of 50% or more. The effect is printed as a negative number. For the sample, strong results were picked, then their nearest neighbours and some compounds at random. Where a SMILES comes first, the peptide text is derived from it. The star is where a group is joined. Cbz = O=C(OCc1ccccc1)*
# Molecular target: human ether-à-go-go-related gene (hERG) potassium channel (human, UniProt Q12809)
# Sequence (Q12809 whole entry, looked up): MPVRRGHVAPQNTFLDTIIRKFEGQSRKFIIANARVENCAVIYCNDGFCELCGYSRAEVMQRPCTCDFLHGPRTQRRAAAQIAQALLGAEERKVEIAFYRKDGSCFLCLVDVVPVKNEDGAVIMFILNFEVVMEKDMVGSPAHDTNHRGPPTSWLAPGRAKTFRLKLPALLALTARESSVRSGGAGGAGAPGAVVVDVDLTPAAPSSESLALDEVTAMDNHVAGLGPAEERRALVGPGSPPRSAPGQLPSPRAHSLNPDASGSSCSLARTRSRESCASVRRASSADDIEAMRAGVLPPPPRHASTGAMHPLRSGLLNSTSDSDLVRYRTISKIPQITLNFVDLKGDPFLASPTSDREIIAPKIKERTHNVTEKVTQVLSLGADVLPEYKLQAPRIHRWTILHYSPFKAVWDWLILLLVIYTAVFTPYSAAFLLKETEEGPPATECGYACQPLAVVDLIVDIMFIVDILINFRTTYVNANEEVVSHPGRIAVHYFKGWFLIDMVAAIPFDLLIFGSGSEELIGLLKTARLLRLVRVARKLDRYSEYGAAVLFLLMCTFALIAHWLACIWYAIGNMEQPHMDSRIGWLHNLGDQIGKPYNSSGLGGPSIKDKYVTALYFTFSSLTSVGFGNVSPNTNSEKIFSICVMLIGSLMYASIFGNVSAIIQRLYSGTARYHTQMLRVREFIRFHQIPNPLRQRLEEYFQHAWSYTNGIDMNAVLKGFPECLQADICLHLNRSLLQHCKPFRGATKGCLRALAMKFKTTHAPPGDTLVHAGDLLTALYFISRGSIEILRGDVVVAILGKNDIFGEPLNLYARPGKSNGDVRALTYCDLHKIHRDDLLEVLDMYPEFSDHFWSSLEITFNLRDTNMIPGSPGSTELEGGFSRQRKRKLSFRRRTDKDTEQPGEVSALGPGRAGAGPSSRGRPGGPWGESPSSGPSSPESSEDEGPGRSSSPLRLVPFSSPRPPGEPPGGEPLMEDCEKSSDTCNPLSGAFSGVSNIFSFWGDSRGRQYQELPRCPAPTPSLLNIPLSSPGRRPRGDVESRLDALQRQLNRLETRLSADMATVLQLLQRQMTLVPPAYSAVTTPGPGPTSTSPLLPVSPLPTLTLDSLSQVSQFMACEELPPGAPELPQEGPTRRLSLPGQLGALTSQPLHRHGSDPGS
# Assay: primary screen, population patch clamp on CHO cells stably expressing hERG; higher = less effect of the substance
# 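Note: peak tail current of the secondary pulse compared with the same well before compound.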
row,Compound,"hERG current change (%, negative = inhibition) at 10uM [%]"
1,CCN1CCN(c2c(Cl)cccc2NC(=O)c2ccco2)CC1,-73.4
2,COc1cc2c(cc1OC)CN(C(=O)/C=C/c1cccc([N+](=O)[O-])c1)CC2,-31.2
3,COC(=O)CCCC(=O)N1CCC(CO)(CCc2ccccc2)CC1,-23.8
4,Cc1cc(=O)[nH]c(N2CCN(Cc3ccccc3)CC2)n1,-2.95
5,CN(c1ccccc1)S(=O)(=O)c1ccc(C(=O)Nc2ccncc2)cc1,-9.83
6,Cc1ccc(NS(=O)(=O)c2ccc(C(=O)N3CCCCCC3)cc2)cc1,-8.38
7,CCCCCCn1c(CN2CCN(C(=O)c3ccco3)CC2)nc2c1c(=O)n(C)c(=O)n2C,-65.8
8,Cn1c(=O)c2c(ncn2CC(COCc2ccccc2Cl)OCc2ccccc2Cl)n(C)c1=O (centres unmarked),-33.6
9,CC(=O)Nc1ncc(Cc2cc(Cl)ccc2Cl)s1,-1.4
10,Cc1ccc(C(=O)NC(C)c2ccc(-n3ccnc3)cc2)cc1S(=O)(=O)N1CCOCC1 (centres unmarked),-65.1
11,CCN(CC)CCNC(=O)c1cc2c(s1)-c1ccccc1SC2,-77.8
12,COc1ccc(Cl)cc1NC(=O)CN(C)C(=O)CCC(=O)c1cc(C)sc1C,-29.5
13,N#CC[n+]1cc(-c2ccc(Cl)cc2)n2c1CCC2.[Cl-],5.21
14,CCN(CC(=O)Nc1ccccc1C(=O)Nc1ccccc1)Cc1nc2ccccc2c(=O)[nH]1,-75.6
15,CCOc1ccccc1N1CCN(C(=O)c2csc(C)c2CC)CC1,-8.41
16,N#Cc1nc(COc2ccc(Cl)cc2)oc1N1CCN(Cc2ccccc2)CC1,-1.08
17,C=CCN1C(=O)C(CC(=O)Nc2ccc(OCCC)cc2)N(CCCN2CCN(Cc3ccccc3)CC2)C1=S (centres unmarked),-38.7
18,CCOC(=O)C1(Cc2ccccc2C)CCCN(S(C)(=O)=O)C1 (centres unmarked),16.5
19,COc1ccc(Cc2noc(CN3CCN(Cc4cccc(Cl)c4)CC3)n2)cc1OC,-11.5

row,Compound,"hERG current change (%, negative = inhibition) at 10uM [%]"
1,CCc1noc(C)c1C(=O)OCC(=O)NC(=O)c1ccccc1OC,12.5
2,COc1cccc(NC(=S)NC2CC3CCCC(C2)N3C2CCCC2)c1 (centres unmarked),-33.6
3,COCCCn1cnc2c(c1=O)c1nc3ccccc3nc1n2-c1ccc(C)cc1,-37
4,Cn1c(=O)c2c(nc(NCc3ccco3)n2CC(O)COc2ccccc2)n(C)c1=O (centres unmarked),-25.9
5,Cn1nnnc1SCC(=O)N1CCN(c2cccc(Cl)c2)CC1,-26.8
6,COc1ccc(C(=O)NCCNc2nc3cc(C)c(C)cc3cc2C)cc1,7.22
7,COc1ccc(C(=O)O)cc1S(=O)(=O)N(C)C,16.6
8,O=C(O)CCC(NC(=O)C1CCCN1C(=O)OCc1ccccc1)C(=O)O (stereo not drawn) (Cbz-Pro-Glu-OH; configuration not given here),14
9,COc1ccc2[nH]c(=O)c(CN(c3ccc(C)c(C)c3)S(C)(=O)=O)cc2c1,12.9
10,O=C(NCCCN1CCOCC1)C1CCN(S(=O)(=O)c2cccc(C(F)(F)F)c2)CC1,-9.45
11,O=C(c1ccc(Cl)c(S(=O)(=O)N2CCCCC2)c1)N1CCCC(C(F)(F)F)C1 (centres unmarked),-31.8
12,Cc1ccccc1NCN1C(=O)C2CCC(C)(C1=O)C2(C)C (centres unmarked),-0.978
13,OCCOc1ccc(C2=NCCO2)cc1,-23.3
14,CCOc1cc(N(CC)CC)ccc1/C=C(/C#N)c1nc2ccccc2[nH]1,0.119
15,CCOc1cc(Cl)c(S(=O)(=O)NCCCn2ccnc2)cc1Cl,-48.9
16,C=CCC1(CC=C)CCCN1Cc1nc(COc2ccccc2)no1,-11.5
17,COc1ccc(NC(=O)COC(=O)CNS(=O)(=O)c2ccc(F)c(F)c2F)cc1OC,21.3
18,CC(C)CCN1CCN(Cc2cccn2-c2ccc(Cl)cn2)CC1CCO (centres unmarked),-64.8
19,COc1ccc(N2CC(NC(=O)N3CCN(C(=O)c4ccco4)CC3)CC2=O)cc1OC (centres unmarked),5.5

row,Compound,"hERG current change (%, negative = inhibition) at 10uM [%]"
1,COc1ccc(-c2nnc(NC(=O)c3ccc([N+](=O)[O-])o3)o2)c(OC)c1,19.2
2,CCOP(=O)(OCC)C(NC(=O)Nc1cccc(Cl)c1)C(N)=O (centres unmarked),8.47
3,COc1ccc(-n2cc(CN3CCC(OC)CC3)c(-c3cccc(F)c3)n2)cc1,-13.5
4,O=C(Cc1ccccc1)Nc1nnc(-c2cccc([N+](=O)[O-])c2)s1,5.44
5,O=C(O)C(=O)O.c1ccc(-c2ccccc2OCCCN2CCCC2)cc1,-65
6,O=C(CSc1ccccc1Cl)NC1CCCc2ccccc21 (centres unmarked),-1.17
7,Cn1c(=NCC(O)COc2ccccc2)sc2ccccc21 (centres unmarked),-42.7
8,COc1ccc([C@H]2CC(=O)C=C(c3cc(Cl)ccc3OC)C2)cc1,7.4
9,Oc1ccccc1C1NN=C(c2ccccc2)S1 (centres unmarked),-15
10,c1ccc(-c2nnc(-c3ccncc3)nc2-c2ccccc2)cc1,-24.5
11,COc1ccc(CNC(=O)c2cccc3c2C(=O)N(CC2CCCO2)C3)cc1 (centres unmarked),-34.5
12,O=S(=O)(c1ccccc1)c1nc(-c2ccc(F)cc2)oc1NCC1CCCO1 (centres unmarked),-34.6
13,Cc1c(N2C(=O)CS/C2=N\N=C\c2ccc(Cl)cc2)c(=O)n(-c2ccccc2)n1C,-32.2
14,Cc1ccsc1C(=O)NC1CCCN(Cc2ccc(Cl)cc2)C1 (centres unmarked),-56.2
15,Cc1cc(C)n(CCCN2CCC(C(=O)Nc3cccc(-c4cccc(F)c4)c3)CC2)n1,-80.4
16,CCOC(CNC(=O)c1ccc2nc(N3CCC(C)CC3)sc2c1)OCC,10.6
17,O=C(c1ccc2c(c1)OCO2)C1CCCN(Cc2cccn2-c2cccnc2)C1 (centres unmarked),-58.3
18,Cl.O=C(O)c1ccc2nc(CO)[nH]c2c1,11.2
